Measured values taken from PubChem BioAssay AID720641 (ICCB-Longwood Screening Facility, Harvard Medical School, 2013).
Hit rate of the full screen: of about 170,000 compounds, about 900 (0.53%) were called active.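 Rule for the calls: active = relative growth at most 50% at the other temperature and 20+ points below 30 °C, or under 10% at both; inactive = the rest, inconclusive results apart.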 What follows is part of a selection rich in actives, with near analogues and random picks from the rest.

Test: Staphylococcus aureus RN4220 growth blockers – two temperatures, LtaS inhibitor project, primary screen (AID 720641)
Details: S. aureus RN4220 growth, OD600, 20 h, 42 °C, stronger effect = lower value

O=C(CN1C(=O)/C(=C/c2ccccc2)Sc2ccccc21)N1CCCC1
relative growth: 109% (inactive)
relative growth (measured here: growth at 30 °C): 98.3%

Oc1ccc(SSc2ccc(O)cc2)cc1
relative growth: 3.56% (active)
relative growth (measured here: growth at 30 °C): 3.94%

Cc1ccc(CNC(=O)c2ccc(CS(=O)Cc3cccc(Cl)c3)o2)cc1 (stereo not given)
relative growth: 116% (inactive)
relative growth (measured here: growth at 30 °C): 82.8%

CC(C)n1c(CCC(=O)O)ccc1-c1ccc(F)cc1
relative growth: 126% (inactive)
relative growth (measured here: growth at 30 °C): 97.4%

Cc1cc(C)cc(NS(=O)(=O)c2ccc3c(c2)CC(=O)N3)c1
relative growth: 96.8% (inactive)
relative growth (measured here: growth at 30 °C): 77%

CN1CCC(N(C)C(=O)Nc2c[nH]c3ccccc23)CC1
relative growth: 3.18% (active)
relative growth (measured here: growth at 30 °C): 6.3%

N#C/C(=C\c1ccc(-c2ccc(S(=O)(=O)N3CCOCC3)cc2)o1)S(=O)(=O)c1ccc(Br)cc1
relative growth: 87.4% (inactive)
relative growth (measured here: growth at 30 °C): 90.9%

CCSc1ncc(Cl)c(C(=O)Nc2cc(C)ccc2C)n1
relative growth: 108% (inactive)
relative growth (measured here: growth at 30 °C): 85.1%

CN1CCN(c2nc(C34CC5CC(CC(C5)C3)C4)cs2)CC1
relative growth: -0.89% (active)
relative growth (measured here: growth at 30 °C): -0.63%

CC(=O)Oc1cccc2c1C(=O)C=CC2=O
relative growth: 2.55% (active)
relative growth (measured here: growth at 30 °C): 1.59%

CC(=O)Nc1ccc2nc3c(cc2c1)[nH]c1ccccc13
relative growth: 114% (inactive)
relative growth (measured here: growth at 30 °C): 93.5%

COCC(C)NC(=O)Nc1c[nH]c2ccccc12 (stereo not given)
relative growth: 78.5% (inactive)
relative growth (measured here: growth at 30 °C): 50.9%

CC(NCc1ccc(OC(F)F)cc1OC(F)F)c1ccc(-n2ccnc2)cc1 (stereo not given)
relative growth: 101% (inactive)
relative growth (measured here: growth at 30 °C): 92.4%

NC(=O)N/N=C1/C=C(c2ccccc2)C(O)(c2ccccc2)C1 (stereo not given)
relative growth: 109% (inactive)
relative growth (measured here: growth at 30 °C): 91.3%

CCOC(=O)c1cc2n(c1N)-c1ccccc1C2=O
relative growth: 85.9% (inactive)
relative growth (measured here: growth at 30 °C): 71.7%

CN(C)S(=O)(=O)c1ccc(C(=O)Nc2nnc(C3CC3)o2)cc1
relative growth: 78.8% (inactive)
relative growth (measured here: growth at 30 °C): 59.5%

CCn1c(CCl)nc2cc(C(=O)O)ccc21
relative growth: 119% (inactive)
relative growth (measured here: growth at 30 °C): 82.3%

CO/N=C(/C(=O)N[C@@H]1C(=O)N2C(C(=O)O)=C(CSc3nc(=O)c(O)nn3C)CS[C@H]12)c1csc(N)n1
relative growth: -0.87% (active)
relative growth (measured here: growth at 30 °C): -0.54%

FC(F)(F)C1CCCN(c2nsc3ccccc23)C1 (stereo not given)
relative growth: -0.41% (active)
relative growth (measured here: growth at 30 °C): -0.5%

O=C(OCCN1CCCCC1)c1cccc(COc2ccc3ccccc3c2)c1
relative growth: 102% (inactive)
relative growth (measured here: growth at 30 °C): 83%

COC(=O)C(N)c1ccccc1 (stereo not given)
relative growth: 68.2% (inactive)
relative growth (measured here: growth at 30 °C): 90.3%

CC(C)(C)c1cc(Cl)c(O)c(NC(=O)c2cncc(Br)c2)c1
relative growth: 112% (inactive)
relative growth (measured here: growth at 30 °C): 87.7%

CCn1nc(C(=O)OCCCCN2C(=O)c3ccccc3C2=O)c2ccccc2c1=O
relative growth: 98.7% (inactive)
relative growth (measured here: growth at 30 °C): 94.4%

CC1CC(C)CN(C(=O)C(C)n2sc3ccccc3c2=O)C1 (stereo not given)
relative growth: 120% (inactive)
relative growth (measured here: growth at 30 °C): 95.8%

CSc1nsc(SCC(=O)N2CCCC2)n1
relative growth: 93.6% (inactive)
relative growth (measured here: growth at 30 °C): 82.6%

CC(=O)Oc1ccc(OC(C)=O)c2c1C1C=CC2CC1
relative growth: 105% (inactive)
relative growth (measured here: growth at 30 °C): 99.4%

Nc1cc(C(F)(F)F)ccc1-n1cccn1
relative growth: 92.8% (inactive)
relative growth (measured here: growth at 30 °C): 95.4%

CCCNc1ncnc2onc(-c3ccc(F)cc3)c12
relative growth: 90.2% (inactive)
relative growth (measured here: growth at 30 °C): 91%

C=CCn1c(C)nnc1SCCN1C(=O)c2ccccc2S1(=O)=O
relative growth: 91.3% (inactive)
relative growth (measured here: growth at 30 °C): 93.1%

O=C(Nc1cccc(Cl)c1)Nc1ccccn1
relative growth: 61.4% (inactive)
relative growth (measured here: growth at 30 °C): 70%
